Data from PubChem BioAssay (NCATS).
Inconclusive results are not listed. A call without a number means that no potency is given here. The source made the active and inactive calls. Calls follow the shape of the dose curve; as a rule, active = well fitted cell-killing curve with a large enough effect; inconclusive = small, poorly fitted or top-dose-only effect; inactive = flat fitted curve, though single readings scatter.

Experiment: Cell Viability - LYMP1-002 - Assay at 40 hr (AID 994); also: nearly all actives have a fitted effect of over 60% in size
Settings: LYMP1-002 lymphoblastoid cell viability; series mostly up to 92.2 µM
From the text: NIH Chemical Genomics Center [NCGC]
NIH Molecular Libraries Screening Centers Network [MLSCN]
National Institutes of Environmental Health Sciences [NIEHS]
National Toxicology Program [NTP]
We have developed a 1536-well cell-based assay for quantitative high throughput screening (qHTS) against a number of cell lines to determine in vitro cytotoxicity of small molecules. This particular assay uses a human lymphoblastoid cell line (LYMP1-002) purchased from Coriell Institute for Medical Research.
NCGC Assay Protocol Summary:
The CellTiter-Glo luminescent cell viability assay (Promega) is a homogeneous method to measure the number of viable cells in culture. The end point readout of this assay is based on quantitation of intracellular ATP, an indicator of metabolic activity, using the luciferase reaction. Luciferase catalyzes the oxidation of beetle Luciferin to oxyluciferin and light in the presence of ATP. The luminescent signal is proportional to amount of ATP present.
Using the CellTiter-Glo luminescent cell viability assay, the amount of cellular ATP was measured in the lymphoblastoid cell line with complete culture medium following compound treatment for 40 hours. The assay was performed in opaque white Kalypsys 1536-well plates. In the screen, tetraoctylammonium bromide was used as positive control. Library compounds were measured for their ability to cause acute toxicity in the cell line, as reflected by a decrease in intracellular ATP levels, in a concentration-dependent manner. […] AC50 values were determined from concentration-response data modeled with the standard Hill equation.
qHTS protocol for CellTiter Glo lymphoblastoid cellular assay
[Step] [Parameter] [Value] [Description]
1. Reagent; 5 uL; 2500 lymphoblastoid cells/well
2. Time; 5 hr; 37 C incubation
4. Controls; 23 nL; Tetraoctylammonium bromide 6.4pM to 92 uM
5. Time; 40 hr; 37 C incubation
6. Reagent; 5 uL; CellTiter Glo reagent
7. Time; 30 min; Room Temperature
8. Detection; Luminescence; Viewlux plate reader
Keywords: cell viability, cytotoxicity, lymphoblastoid cell line, luminescence, NTPHTS, NTPHTS_NCGC, NIEHS, DSSTox, MLSMR, MLSCN, NIH Roadmap, qHTS, NCGC
Potency is read from the fitted curve at half-maximal effect.

SMILES	Potency
CCCNC(=O)NS(=O)(=O)c1ccc(Cl)cc1	inactive
CC(=O)O[C@]1(C(C)=O)CC[C@H]2[C@@H]3C=C(Cl)C4=CC(=O)[C@@H]5C[C@@H]5[C@]4(C)[C@H]3CC[C@@]21C	inactive
CCn1cc(C(=O)O)c(=O)c2ccc(C)nc21	inactive
O=c1c(O)c(-c2ccc(O)cc2)oc2cc(O)cc(O)c12	inactive
CN(C)CCC(c1ccccc1)c1ccccn1 (centres undefined)	inactive
CC(=O)c1ccc(S(=O)(=O)NC(=O)NC2CCCCC2)cc1	inactive
CCCCC1C(=O)N(c2ccccc2)N(c2ccccc2)C1=O	inactive
O=C(O)c1cc(O)c2c(c1)C(=O)c1cccc(O)c1C2=O	inactive
CC1=C(/C=C/C(C)=C/C=C/C(C)=C/C(=O)Nc2ccc(O)cc2)C(C)(C)CCC1	50.1 µM (active)
O=c1[nH]cnc2c1ncn2[C@H]1CC[C@@H](CO)O1	inactive
CC/C(=C(\c1ccccc1)c1ccc(OCCN(C)C)cc1)c1ccccc1	50.1 µM (active)
O=c1c(-c2ccc(O)cc2)coc2cc(O)ccc12	inactive
O=C(O)Cc1cccc2ccccc12	inactive
O=C1NC(=O)C(c2ccccc2)(c2ccccc2)N1	inactive
